According to the OligoGym collection:

Target: RNF219
Experiment: pooled miR-30 sensor sort-seq; sequence = guide strand
Settings: shRNA
Also: reference of the scale not given here.

**Q.** TTTTGGATAAACATAAGCCTGA was tested. Which sensor-assay potency score (higher = more potent) did it give?
**A.** -0.319

**Q.** How did the sensor-assay potency score (higher = more potent) turn out when ATACTTATCACTTCGTTCCAGG was run?
**A.** -0.456

**Q.** With TCTGTCTGAAACAAGCAGCTTG as the sequence, how does the sensor-assay potency score (higher = more potent) read?
**A.** -0.169

**Q.** TTGATATAGGTCTTTGTTCTTA was tested. Which sensor-assay potency score (higher = more potent) did it give?
**A.** -0.397

**Q.** TAGCTTATCCACATCATCTTTC was tested. Which sensor-assay potency score (higher = more potent) did it give?
**A.** -0.402

**Q.** TAAACAATCTATTTCGTCCTCA was tested. Which sensor-assay potency score (higher = more potent) did it give?
**A.** 0.474

Target: RNF41
Experiment: as above
Settings: shRNA

**Q.** Which sensor-assay potency score (higher = more potent) does the source give for ATCTGTCTAGTCTCTAGTGTGG here?
**A.** -0.878

**Q.** How did the sensor-assay potency score (higher = more potent) turn out when TAGTTCTCATAGTAGCGTCGGT was run?
**A.** -0.784

**Q.** Which sensor-assay potency score (higher = more potent) does the source give for TCTGATTTCCATCTCTTCCTGA here?
**A.** 0.105

**Q.** How did the sensor-assay potency score (higher = more potent) turn out when TCATCTGTCTAGTCTCTAGTGT was run?
**A.** -0.527

**Q.** AACATGTTCCGCATGATCCGAG was tested. Which sensor-assay potency score (higher = more potent) did it give?
**A.** -0.3

**Q.** ATCTTCGTCAACATCCCCCTGG was tested. Which sensor-assay potency score (higher = more potent) did it give?
**A.** -0.316

**Q.** With TTTGACAACATGTTCCGCATGA as the sequence, how does the sensor-assay potency score (higher = more potent) read?
**A.** 0.502

**Q.** Which sensor-assay potency score (higher = more potent) does the source give for AAGATCTTCGTCAACATCCCCC here?
**A.** -0.164

**Q.** With TTCAGCTGACGTCTTCTCCAGC as the sequence, how does the sensor-assay potency score (higher = more potent) read?
**A.** -0.881

**Q.** With TAGCGTCGGTTCATCTGTCTAG as the sequence, how does the sensor-assay potency score (higher = more potent) read?
**A.** 0.0647

**Q.** Which sensor-assay potency score (higher = more potent) does the source give for TAATTTATAGACATTTTAGGGG here?
**A.** 0.0646

Target: RNMTL1
Experiment: as above
Settings: shRNA

**Q.** With TTTATTAGACATCTCAGCCTGG as the sequence, how does the sensor-assay potency score (higher = more potent) read?
**A.** 0.616

**Q.** TGATGCTTCAGGAACTTTCTGG was tested. Which sensor-assay potency score (higher = more potent) did it give?
**A.** -0.0145

**Q.** TTTCCTGTAACTGTATGACGGC was tested. Which sensor-assay potency score (higher = more potent) did it give?
**A.** -0.465

**Q.** With TTGTCAGCCACATAGACCCGAG as the sequence, how does the sensor-assay potency score (higher = more potent) read?
**A.** -0.82

**Q.** With TTTACTATTGTCATTACACTGC as the sequence, how does the sensor-assay potency score (higher = more potent) read?
**A.** -0.096

**Q.** How did the sensor-assay potency score (higher = more potent) turn out when TTGTGAAACTTCATCACTCGTT was run?
**A.** 0.595

**Q.** How did the sensor-assay potency score (higher = more potent) turn out when TAGCTTTATTAGACATCTCAGC was run?
**A.** -0.834

**Q.** How did the sensor-assay potency score (higher = more potent) turn out when TTGGTGAGTAACACTTTGCTGC was run?
**A.** -0.11

**Q.** With TTATTAGACATCTCAGCCTGGG as the sequence, how does the sensor-assay potency score (higher = more potent) read?
**A.** -0.331

**Q.** With TTCTGTTCCACCACCTCTCCGG as the sequence, how does the sensor-assay potency score (higher = more potent) read?
**A.** -0.00954

**Q.** With TACTATTGTCATTACACTGCTC as the sequence, how does the sensor-assay potency score (higher = more potent) read?
**A.** 0.0183

**Q.** TTATTGATAATGGGCATCCGGA was tested. Which sensor-assay potency score (higher = more potent) did it give?
**A.** -0.992

Target: RNPC3
Experiment: as above
Settings: shRNA

**Q.** How did the sensor-assay potency score (higher = more potent) turn out when TATATCAAACATGATCCGCTGT was run?
**A.** 0.81

**Q.** Which sensor-assay potency score (higher = more potent) does the source give for TTTCTTGAACATGTTTAGCTAA here?
**A.** -0.355

**Q.** With TCGAGCAAACTGAACCACCATG as the sequence, how does the sensor-assay potency score (higher = more potent) read?
**A.** -1.27

**Q.** With TATTGTTTTAGGTCTTTTGGGC as the sequence, how does the sensor-assay potency score (higher = more potent) read?
**A.** -0.105

**Q.** Which sensor-assay potency score (higher = more potent) does the source give for TTCTTGAACATGTTTAGCTAAA here?
**A.** -1.09

**Q.** How did the sensor-assay potency score (higher = more potent) turn out when TTAAATACACTTTCAAAGCTGT was run?
**A.** 0.272

**Q.** For TTTTTCTTTATCATCTTCGACA, which sensor-assay potency score (higher = more potent) is on record?
**A.** -0.554

**Q.** TTTGCTAGGATTGTGCTGGAAG was tested. Which sensor-assay potency score (higher = more potent) did it give?
**A.** -0.549

**Q.** Which sensor-assay potency score (higher = more potent) does the source give for TTCTCTAGAAATTCTGCCCTTT here?
**A.** -0.078

**Q.** For TTCCTCACAATTTTGTTCCTTT, which sensor-assay potency score (higher = more potent) is on record?
**A.** 1.11

**Q.** TTGGTCTAGCAGATCGAGCAAA was tested. Which sensor-assay potency score (higher = more potent) did it give?
**A.** -1.03
